Assay [1] addresses Cytochrome P450 2D6 (Homo sapiens) (UniProt P10635). In words: Cytochrome P450 family 2 subfamily D member 6 (CYP2D6) small molecule antagonists: luciferase biochemical (cell-free) qHTS assay (AID 1645840; active means well fitted curve in the direction sought with a large enough effect in the repeat runs; an effect the other way counts as inactive or inconclusive; further: nearly all actives have a fitted effect of over 55% in size; further: potency means the concentration at half of the fitted maximal effect; on activity change, negative = inhibition: on the % scale 0 is the no-effect control and ±100 the full control effect). The essentials: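 P450-Glo CYP2D6 system: proluciferin substrate converted by enzyme to luciferin, read by luminescence proportional to activity. Enzyme-substrate mix with compound 10 min at room temperature, then NADPH regeneration 1 h before detection reagent.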
On the technique in general: qHTS replaces the single test concentration by a dilution series.

Assay [2] deals with Cytochrome P450 2C9 (Homo sapiens) (UniProt P11712). In words: Cytochrome P450 family 2 subfamily C member 9 (CYP2C9) small molecule antagonists: luciferase biochemical (cell-free) qHTS assay (AID 1645842; active means well fitted curve in the direction sought with a large enough effect in the repeat runs; an effect the other way counts as inactive or inconclusive; further: nearly all actives have a fitted effect of over 55% in size; further: potency means the concentration at half of the fitted maximal effect; on activity change, negative = inhibition: on the % scale 0 is the no-effect control and ±100 the full control effect). The essentials:
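P450-Glo CYP2C9 system: proluciferin substrate with enzyme in mix containing 0.4% BSA, 10 min at room temperature, then NADPH regeneration solution added and incubated 1 h at 37C. Detection reagent stopped reaction; luminescence read after 20 min as RLU.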

Assay [3] concerns HaCat. Description: Cytotoxic Profiling of Annotated Libraries Using Quantitative High-Throughput Screening (AID 1296008). Further: nearly all actives have a fitted effect of over 60% in size. Further: potency means the concentration at half of the fitted maximal effect. On max response: on the % scale 0 is the no-effect control and ±100 the full control effect. Conditions: Five cell lines viability, CellTiter-Glo ATP luminescence, 48-72 h; max response: stronger effect = lower value. The gist of the method: (§1)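 Compounds were pin-transferred onto cells and incubated 48 or 72 hr at 37 degree Celsius, 95% humidity. CellTiter-Glo was added, plates sat 10 min at room temperature, then ATP-coupled luminescence was imaged as the viability read-out.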
A general note: Cellular ATP, detected with luciferase, serves as a proxy for viable cell number.

The next assay relates to KB-3-1. The description is as above. Conditions: Five cell lines viability, CellTiter-Glo ATP luminescence, 48-72 h; max response: stronger effect = lower value. The gist of the method:
as §1

A further assay relates to HeLa. Description: Primary qHTS to identify gynecologic anti-cancer compounds using libraries of approved drugs and bioactive compounds (AID 1345084). Further: nearly all actives have a fitted effect of over 55% in size. Further: potency means the concentration at half of the fitted maximal effect. Conditions: Gynecologic cancer cell panel viability, ATPlite luminescence, 48 h; series mostly up to 57.5 µM. The essentials: (§2)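 Five-concentration response, 48 h; readout is ATP-driven luciferase luminescence.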
The test system of another assay is SKOV3. The description is as above. Conditions: Gynecologic cancer cell panel viability, ATPlite luminescence, 48 h; series mostly up to 57.5 µM. The gist of the method:
as §2

Assay [4] is described as follows: Primary redox qHTS assay for identification of artifact compounds. (AID 1845223).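 Further: 0% = DMSO and 100% = reference compound.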 The gist of the method:
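Redox-cycling detection via DTT (250 uM final) oxidation coupled to Amplex Red (25 uM)/HRP (250 mU/mL) in HBSS. 15 min preincubation plus 30 min after DTT, room temperature. Ex/Em 525/598 nm; 4-parameter Hill fit against DMSO and 10 uM DA3003.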

The test system of assay [5] is HACAT. In words: qHTS assay to identify novel small-molecules to repurpose for Merkel cell carcinoma treatment (AID 1296009). Further: nearly all actives have a fitted effect of over 60% in size. Conditions: MCC and control cell lines, CellTiter-Glo viability, 72 h; at 44.8 µM (top of the series) unless noted. The gist of the method: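 Viability readout: ATP luminescence (CellTiter-Glo) after 72 hr drug exposure at 37 degree celsius. Dose-response format was 8 points for NPC and 11 points for MIPE; data normalized to in-plate controls.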

A short description of assay [6]: P-glycoprotein substrates identified in KB-8-5-11 adenocarcinoma cell line, qHTS therapeutic library screen (AID 1346987). Further: nearly all actives have a fitted effect of over 65% in size. Further: potency means the concentration at half of the fitted maximal effect. The essentials:
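Luminescence from CellTiter-Glo, read 5 min after addition, quantified survival of KB-8-5-11 (P-gp-overexpressing) cells exposed to compounds for 72 h. AC50 was derived from concentration-response curves.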

Assay [7] is described as follows: Primary qHTS for inhibitors of nuclear receptor binding SET domain protein 2 (NSD2) in an isogenic RCH-ACV NSD2 p.E1099K mutant (9B) (AID 1645876). Further: nearly all actives have a fitted effect of over 70% in size. Further: potency means the concentration at half of the fitted maximal effect.
Assay [8] in a line: Primary qHTS for inhibitors of nuclear receptor binding SET domain protein 2 (NSD2) in an RCH-ACV wild type WT cells (2C) (AID 1645877). Further: potency means the concentration at half of the fitted maximal effect; nearly all actives have a fitted effect of over 70% in size.
Assay [9] can be described thus: P-glycoprotein substrates identified in KB-3-1 adenocarcinoma cell line, qHTS therapeutic library screen (AID 1346986). Further: nearly all actives have a fitted effect of over 60% in size. The essentials:
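72 h cell-killing screen, 500 cells/well, CellTiter-Glo luminescence. Paired lines KB-3-1/KB-8-5-11; P-gp dependence checked by tariquidar co-treatment and HEK-293 MDR-19 versus empty-vector cells.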

The target in assay [10] is Catechol O-methyltransferase (Homo sapiens) (UniProt P21964). In words: Confirmatory Screen for Target Class Profiling of Small Molecule Inhibitors of Methyltransferases (AID 1745852). On activity change, negative = inhibition: on the % scale 0 is the no-effect control and ±100 the full control effect. Conditions: MTase-Glo luminescence, SAH detection, recombinant enzyme; measured here: COMT max response; stronger effect = lower value.
Chain of Catechol O-methyltransferase (Homo sapiens) (P21964 whole entry, looked up): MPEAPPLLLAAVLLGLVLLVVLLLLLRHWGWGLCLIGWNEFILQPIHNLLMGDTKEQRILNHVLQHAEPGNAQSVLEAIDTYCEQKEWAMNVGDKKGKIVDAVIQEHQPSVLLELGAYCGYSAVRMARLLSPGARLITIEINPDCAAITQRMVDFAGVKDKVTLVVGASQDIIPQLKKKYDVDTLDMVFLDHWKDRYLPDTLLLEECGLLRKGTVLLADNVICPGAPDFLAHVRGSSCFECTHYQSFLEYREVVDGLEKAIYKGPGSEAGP
Assay [11] addresses Guanidinoacetate N-methyltransferase (Homo sapiens) (UniProt Q14353). The assay is described as above. Conditions: activity change, negative = inhibition: at 57.3 µM (top of the series) unless noted.
For assay [12], the target named is Nicotinamide N-methyltransferase (Homo sapiens) (UniProt P40261). The assay is described as above. Conditions: MTase-Glo luminescence, SAH detection, recombinant enzyme; measured here: NNMT max response; stronger effect = lower value.
Chain of Nicotinamide N-methyltransferase (Homo sapiens) (P40261 whole entry, looked up): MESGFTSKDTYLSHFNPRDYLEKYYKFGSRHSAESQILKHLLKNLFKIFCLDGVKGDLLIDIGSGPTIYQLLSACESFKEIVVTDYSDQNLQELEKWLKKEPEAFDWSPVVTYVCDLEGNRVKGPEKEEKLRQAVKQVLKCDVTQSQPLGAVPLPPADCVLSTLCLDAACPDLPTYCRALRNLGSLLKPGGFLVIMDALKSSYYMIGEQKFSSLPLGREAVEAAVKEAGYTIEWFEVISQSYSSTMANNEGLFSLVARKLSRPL
In assay [13] the target is Phenylethanolamine N-methyltransferase (Homo sapiens) (UniProt P11086). Described as above. Conditions: MTase-Glo luminescence, SAH detection, recombinant enzyme; measured here: PNMT max response; stronger effect = lower value.
Chain of Phenylethanolamine N-methyltransferase (Homo sapiens) (P11086 whole entry, looked up): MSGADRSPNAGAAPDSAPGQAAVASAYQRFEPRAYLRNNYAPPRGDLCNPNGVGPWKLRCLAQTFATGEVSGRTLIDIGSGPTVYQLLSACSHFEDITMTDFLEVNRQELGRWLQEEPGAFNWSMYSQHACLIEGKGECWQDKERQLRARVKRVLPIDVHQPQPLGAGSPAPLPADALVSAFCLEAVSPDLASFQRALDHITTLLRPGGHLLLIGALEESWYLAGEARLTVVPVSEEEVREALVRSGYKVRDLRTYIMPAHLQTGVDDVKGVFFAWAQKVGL

Results filed as inconclusive are left out. Active and inactive are the calls of the source. Unless noted, the call rests on the fitted dose curve; in most records, active means well fitted curve in the direction sought with a large enough effect; inconclusive means small, poorly fitted or top-dose-only effect, or another doubt; inactive means no such curve, though single readings can be large; an effect the other way counts as inactive or inconclusive.

Chain of Cytochrome P450 2D6 (Homo sapiens) (P10635 whole entry, looked up): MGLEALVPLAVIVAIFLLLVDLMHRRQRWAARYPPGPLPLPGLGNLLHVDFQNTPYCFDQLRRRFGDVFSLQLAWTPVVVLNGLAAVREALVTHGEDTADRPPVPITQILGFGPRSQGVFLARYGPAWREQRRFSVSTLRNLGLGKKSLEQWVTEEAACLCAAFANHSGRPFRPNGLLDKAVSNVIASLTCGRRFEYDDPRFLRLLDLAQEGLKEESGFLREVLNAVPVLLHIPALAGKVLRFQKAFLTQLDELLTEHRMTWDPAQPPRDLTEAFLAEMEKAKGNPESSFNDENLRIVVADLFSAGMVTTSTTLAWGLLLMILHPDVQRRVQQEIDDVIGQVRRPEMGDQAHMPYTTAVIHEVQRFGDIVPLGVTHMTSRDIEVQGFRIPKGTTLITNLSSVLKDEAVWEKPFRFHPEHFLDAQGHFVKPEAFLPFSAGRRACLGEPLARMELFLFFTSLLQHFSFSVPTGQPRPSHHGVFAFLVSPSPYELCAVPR
Chain of Cytochrome P450 2C9 (Homo sapiens) (P11712 whole entry, looked up): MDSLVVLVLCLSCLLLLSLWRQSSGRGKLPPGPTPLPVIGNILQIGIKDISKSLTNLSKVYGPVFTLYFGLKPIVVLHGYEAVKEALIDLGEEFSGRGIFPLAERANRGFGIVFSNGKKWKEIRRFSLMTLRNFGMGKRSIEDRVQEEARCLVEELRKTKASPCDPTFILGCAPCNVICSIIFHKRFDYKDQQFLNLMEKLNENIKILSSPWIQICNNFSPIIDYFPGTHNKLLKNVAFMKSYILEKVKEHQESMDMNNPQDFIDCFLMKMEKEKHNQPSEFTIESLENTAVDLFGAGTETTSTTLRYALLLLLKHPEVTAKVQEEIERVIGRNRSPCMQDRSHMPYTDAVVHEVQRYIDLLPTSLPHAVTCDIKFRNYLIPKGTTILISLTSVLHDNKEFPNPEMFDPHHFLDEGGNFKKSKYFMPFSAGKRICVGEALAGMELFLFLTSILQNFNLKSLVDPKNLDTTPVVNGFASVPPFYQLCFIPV

For the compound `COC1(C[S@@](=O)c2ccccc2)CCN(CCc2c[nH]c3ccc(F)cc23)CC1`, the Potency in assay [1] was 2390 nM (active). In addition, the Potency entry (in [2]; with HeLa; in the assay with SKOV3) was “inactive” in each case. The max response in the assay with HaCat [3] was 3.53% (inactive); in the assay with KB-3-1, 6.86% (inactive).

For the compound `CN1C(=O)C(Cc2ccc3ccccc3c2)N=C(c2ccc(O)cc2)c2cc(Cl)ccc21` (stereo not given), the Potency in assay [1] was 10700 nM (active). Further, the Potency result (in [4]; with HeLa; in the assay with SKOV3) was “inactive” each time. The outcome in the assay with HaCat [3] and in the assay on HACAT [5] was “inactive” throughout.

`CC1(C)C(=O)N(c2ccc(C#N)c(C(F)(F)F)c2)C(=S)N1c1ccc(C(N)=O)c(F)c1`: the Potency entry (in assay [6]; in assay [1]; in assay [7]; in assay [4]; in the assay on SKOV3) was “inactive” in each case. Further, the Potency in [2] was 19000 nM (active). Further, the outcome in the assay with HaCat [3] and in the assay on HACAT [5] was “inactive” each time. Also, the max response with KB-3-1 is -16.1% (inactive).

On to `O=C(C[C@@H]1NCCC[C@H]1O)Cn1cnc2ccccc2c1=O`, for which the Potency in [6] is 259 nM (active); in [7], 129 nM (active); in assay [8], 145 nM (active); with HaCat [3], 1300 nM (active); with KB-3-1, 259 nM (active); in the assay with HeLa, 1780 nM (active).

For the compound `NCCCCCNC1(c2ccccc2)CCCCC1`, the Potency entry (in [6]; in assay [2]; in assay [4]; in the assay with HeLa; in the assay with SKOV3) was “inactive” each time. Besides, in assay [1], the Potency is 2130 nM (active). Besides, the outcome with HaCat [3] and in the assay with HACAT [5] was “inactive” in each case. Further, in the assay on KB-3-1, the max response was -2.11% (inactive).

On to `CC(=O)OC[C@]12[C@H](OC(C)=O)C(=O)[C@@H]3[C@@H](O)[C@@]14O[C@@]3(C)COC(=O)c1cccnc1[C@@H](C)[C@H](C)C(=O)O[C@@H]([C@H](OC(C)=O)[C@@H]2OC(C)=O)[C@]4(C)O`, for which the Potency result (in assay [4]; with SKOV3) was “inactive” throughout. In addition, the outcome with HaCat [3] is “inactive”. The max response with KB-3-1 is 7.87% (inactive). The outcome in the assay on HACAT [5] is “inactive [at 17.4 µM]”.

As for `CCCN(CCC)CCc1ccc(OC)c(OCCc2ccccc2)c1`, the Potency entry (in [9]; in assay [6]; in assay [4]; in the assay on HeLa; with SKOV3) was “inactive” each time. Also, in assay [1], the Potency was 213 nM (active). Moreover, the max response with HaCat [3] is -13.9% (inactive). Further, the outcome with KB-3-1 was “inactive”.

Consider `Oc1ccc2c(c1)C13CCCC[C@H]1[C@@H](C2)N(CC1CCC1)CC3`, for which the Potency in assay [7] and in [8] was 23000 nM (active) throughout. The activity in assay [10] is -7.63%; in [12] it was -13.8%; in assay [13] it was -7.17%. In addition, the activity change, negative = inhibition in [11] is -6.87%. Moreover, the Potency entry (in assay [4]; with HeLa) was “inactive” in each case. Also, the outcome in the assay on HaCat [3] and in the assay with HACAT [5] was “inactive” each time. Moreover, the max response in the assay on KB-3-1 is -12.4% (inactive).

The values are drawn from PubChem BioAssay (NCATS).
